108 sequences from PubChem BioAssay AID1347426 (Functional Genomics Laboratory (NCATS/FGL), 2020) can be followed below.

Hit rate of the full screen: of about 31,000 sequences, about 1,400 (4.5%) were called active. Shown is part of a subset that was picked to be rich in actives. Values without a mark were called inactive.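 Rule for the calls: active = median seed-adjusted z-score above 1 or below -1; inactive = the rest.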

A short description of this assay: Novel Modifiers of Survival Motor Neuron (SMN) Protein: Gene Identification via Genome-wide siRNA Screen.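 Note: luminescence tracks full-length SMN protein made from the SMN2 reporter.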 To be noted: HEK293T SMN2-luciferase reporter, siRNA knockdown, 72 h; actives lie on both sides. The method, boiled down: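 Steps: spot 1 pmol siRNA, add Lipofectamine RNAiMax in serum-free DMEM, seed HEK293T SMN2–luciferase reporter cells; incubate 72 h at 37 °C; add ONE-Glo; normalize luminescence to control siRNA, log10, MAD. Candidates: |MAD| > 1.0.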
In general terms: A reporter such as luciferase makes a cellular process visible.
For the sequence CUCAUUGAGUUGGACAAAUTT against RHOU, the median seed-adjusted z-score was -1.44 (active). The figure for GCCCGACUCUCUAAUGGAATT against PRKD3 is -0.906; for CGCUAAAGCUGCACACUGATT against TRAF3 it is 0.731. The figure for GUAUCCAUGUGCAUUUUAATT against NT5E is 0.199. The figure for GGACCAAGAUGAUCAGAAATT against SAFB is -0.954.

GAAAGAUCCCUAUGGAAAATT against CAMK2G: the median seed-adjusted z-score was -0.107. In the case of CCAAGGACCUGGUCUGAAATT against CUGBP1 it was 0.086; in that of GGAAAAUCAUCUUAUCAGATT against TEAD1, 1.31 (active); in that of UAUGAGUUGUUGUUGGGAATT against NSUN5, 0.118. The figure for GGACUUUUACACCACCUUUTT against NRXN2 is -0.485; for GAAACCAUCCAAUCCAAGATT against TXNDC2 it is -1.29 (active).

UGAGGACACUUCUUGGAGATT against FOXE3: the median seed-adjusted z-score is -0.451. On to CCUCUAACGUACCAUCUAATT against OLAH, for which the median seed-adjusted z-score is -0.44. The figure for AGGAGUUCUUGGUCAUGAUTT against TNNC2 is -0.773; for CUAAAGGUCUUGUUACAUUTT against ASNS it is -1.1 (active); for CUGUGAAGAUAGAAGGAUATT against CAPZA1 it is -0.0237. In the case of GGGCGAUGUCCAUCCACAATT against PIF1 it was -0.0455; in that of GCUUUUCCCGGUCAGAUCATT against KLF12, -0.0892. GUACAAUACAAACACUUAATT against ORC4L: the median seed-adjusted z-score was -0.286. In the case of CAUACGGACUGUACCUUUATT against PSMC5 it was -1.06 (active). In the case of GGACUAUAAAUCCAGCUUUTT against TOMM34 it was -0.503. In the case of CUACGGCUUUGGAGAUAUATT against RECQL it was -0.905; in that of GGAUCUGCACAGUCUUCUATT against PSKH2, 0.0439. Take CCAUCGCAGAGGGAGAUAATT against USP43: the median seed-adjusted z-score was 0. Take GCCCUCCUGUGCAACCAUATT against SPRR2G: the median seed-adjusted z-score is 0.358. In the case of GUGUCGUCGUAGAAAGAGATT against WEE1 it was -4.05 (active); in that of CCGUGGACCAGUACUUUUATT against MAN2B1, -0.246.

Consider CCAACAUCGAGUCCCUCAATT against SLC29A3, for which the median seed-adjusted z-score is -0.0626.

In the case of GGACAAAGCAUUGACAAUUTT against KCNJ13, the median seed-adjusted z-score was 0.327. The figure for CAUGGAACAUUGUGAGAAATT against RPS6KB1 is 1.4 (active); for GCAUUUGGAUGGAUCAUGUTT against CD163 it is 0.021.

Turning to UAAACUCGUUAGUCAAUUATT against SLC7A9, the median seed-adjusted z-score was 0.194.

As for UGAACGCAGUCAUCCGGAATT against MAPK15, the median seed-adjusted z-score was 0.0724. Take GAUGAUUUUUGGAGACCUATT against TRPV5: the median seed-adjusted z-score was 0.0879.

Consider AGAUCGAGCCGGACAUGAUTT against NACC1, for which the median seed-adjusted z-score was 1.59 (active).

As for CAAUGGUCCAAGUCUAACATT against EEF1E1, the median seed-adjusted z-score was -1.45 (active). Consider CAAGGACACUUCAUCGUGATT against AVPR2, for which the median seed-adjusted z-score is -0.262. The figure for CAUAUAUGAUUGCAUCAAATT against ACTL6A is 1.11 (active). Consider GAACCUCAAGAAUCGAACATT against REV1, for which the median seed-adjusted z-score was -0.294. In the case of CCACGAUGUGGGAUAAUAATT against GALNAC4S-6ST it was 0.218; in that of CAGAUUACGUGGAACAGGATT against EFTUD2, -1.25 (active). On to CACUAUAUCUAUAUCGAAATT against PLD1, for which the median seed-adjusted z-score was 0.518. As to AGACCACCUUCAUCCGACATT against EHD1, the median seed-adjusted z-score is -0.616. The figure for GCGAGCCGCUUAUGUGGAATT against TCF21 is -0.15.

For the sequence CAAUUAAGUUGGAUCCUUUTT against WARS2, the median seed-adjusted z-score is 0.21. Turning to GACAAUGGGUUAUUCAGGATT against FNTA, the median seed-adjusted z-score is 1.04 (active). In the case of GAAUGCAGGGAGAAACUUATT against TRIM64 it was -0.024; in that of CCAGGGAUAUGAUUGACAATT against SERPINE2, 0.0144.

Take CACUAUCAGUUGGAACAGATT against CD36: the median seed-adjusted z-score is -0.000845. For the sequence CGAGCCCAAGGAACAUGAATT against NKX2-3, the median seed-adjusted z-score was -0.2. In the case of CAGCUUCGAUAUAAGGAAATT against MYST2 it was -1.46 (active); in that of AAGCAUAAUUUGUACAGCUTT against NMNAT1, 0.22; in that of GCGACCCUGUUAUUCUGUATT against TM9SF1, 0.14. Consider CUAAAGAGGUCAACAUUGATT against RGS16, for which the median seed-adjusted z-score is 0. In the case of GCAACUUCUUAAGACUAAATT against DBR1 it was 0.438. In the case of CCUCAUUGAUAACACUAAATT against GBP2 it was -0.263. The figure for CAGUGCAACCUGGAGAGAATT against NRBP2 is 0.093; for CCAUCAAGCUCUACAAGGATT against TOP3B it is -1.11 (active). Consider GGACUCACCAAAUAGAUCATT against ZNF818, for which the median seed-adjusted z-score is -0.223. In the case of GGUACAAAGCAAUCGGACATT against GUCA2B it was -0.146. The figure for GGAUUGCUUCUGACUCCGATT against ELK3 is -0.16; for CAAUAAGACUGAGUUAUUATT against ETNK1 it is 0.299; for AUGCUGAUCAGGAAAAGUATT against TEX13A it is -1.22 (active).

As to GGCUUUUAGCCUGAAGAAATT against PRDM5, the median seed-adjusted z-score was -0.463.

Take GGAUCACGAUGAAGACAAATT against CTSL3: the median seed-adjusted z-score is 1.07 (active). The figure for GAGUCACAGUUGAAGAUCUTT against GOT2 is 0.205; for GAACCACAAGGAGAAGUUUTT against PSMC3 it is -0.701; for GACCUUCCACAGUACAUCATT against MAST3 it is -0.642. The figure for CUACUGUGGGUGUCGCAUATT against UQCRFS1 is -1.28 (active); for AGAAUGCACCAAACAAACATT against DOLPP1 it is 0.00977; for GGGAAACGAUAUUCAUACATT against ADAMTS19 it is -0.39. For GCUGCUCCCGGAAAUGCAATT against ISOC2, the median seed-adjusted z-score was -0.599. In the case of AGGUCUUUCCCAACGAGGATT against UBE2S it was 0.348; in that of CUACCGCAUCAGUAACAGATT against DDX21, -0.251. Take CUACGACGGUGAUAUUGGATT against HDAC2: the median seed-adjusted z-score was -1.27 (active). In the case of CGAUCAAUCCAACCGCACATT against MEIS3 it was 0.207; in that of GCUAGACACCGGACCAAAATT against MMP28, 0.862; in that of GUCUUUACUCUUCAACUGATT against THBS4, -0.28. Regarding CCUUUACGUUCAAAUCACATT against ZNF268, the median seed-adjusted z-score is 0.0358. In the case of CAUUGGUUUUGAUGAGUAUTT against SNRPE it was -2.77 (active). In the case of CCUUGCUUGUGAGAGCAGATT against NPAS1, the median seed-adjusted z-score was -0.386. CAGGUCAAGUGUUACCGAUTT against ZCCHC13: the median seed-adjusted z-score was -0.297. The figure for GCCUGACUGUAACACCCAATT against TXN2 is 0.87. As to GGAUGAAGGUAGUUACGUUTT against RAVER2, the median seed-adjusted z-score was -0.258. The figure for UCAUGCUCAUUGGGAAUAATT against RAB2B is 0.882; for GCGAUGCCUAUAAAACCUATT against TRYX3 it is 2.3 (active); for AACUGAACAUAGCAGAAUUTT against ZNF85 it is -1.01 (active). In the case of GGACUGUCAAUCUUAGAUATT against GRK4 it was -0.267; in that of CACUCACUGUUCCUAUCAATT against STAMBPL1, 0.13. In the case of CGGAUGCACAAGCUAAAUATT against BHLHA15 it was -0.199; in that of CCAUCAUCGACACACCCAATT against PRSS27, 1.03 (active). On to GCGGCUAACAGGAUAUGUATT against ACTN2, for which the median seed-adjusted z-score is 0.165.

Regarding GCACUGUGCUUAAGCUGGATT against PKN1, the median seed-adjusted z-score was -0.753. The figure for GGAUCGUGGUUGCAGGGAUTT against DNASE1 is -0.35; for UAAUCAAUCUGGAAUGUUUTT against BMP8B it is 0. In the case of GCAAAUCAGAGGUUCAGAUTT against SQLE it was -1.14 (active). Consider GGCUAUGAUCAAAUCCUUATT against SLC17A4, for which the median seed-adjusted z-score was 0.262. In the case of GCUCUUCGGGAGAAUCUUUTT against CTNNAL1 it was 0.229; in that of CAAAAGUGUAUAUAAACUUTT against NDUFS6, -0.0128. The figure for GACAGGUACUUCUAAGUCATT against AHSA1 is 0.489; for UGAAGUUGCUGGACGCGUATT against DAD1 it is -0.45; for CGGAAGCAGUUCCAACUUUTT against AKAP8 it is -0.252. The figure for GGCGAGAAGAGCAACGUAATT against DDX46 is -1.24 (active); for GGAGAAAGAAUGACGAGAATT against TGFBR2 it is 0.8; for GCAAAACACCAGAACGAGATT against TESSP2 it is 0.419.

Regarding ACACGUUGGAAGUAGCUGATT against OTUD4, the median seed-adjusted z-score is 0.167.

As to GGGCCUUUCUUGGACUGAUTT against PHF7, the median seed-adjusted z-score was 0.425. The figure for GGGUGAAUGCUAUUGAGUUTT against MKRN1 is -0.496.
